# Measurements as given in publication PMC7862700, “An all-to-all approach to the identification of sequence-specific readers for epigenetic DNA modifications on cytosine”.
# Columns and labels:
# Assay in all cases: DAPPL (digital affinity profiling via proximity ligation, sequencing); 10 mM Tris-HCl pH 7.5, 50 mM NaCl, 1 mM DTT, 4% glycerol, room temperature, 30 min; GST-TFs on glutathione beads, 16-mer random dsDNA library, 0.1% formaldehyde crosslink after washing; high values mean tight binding
# FEV = molecular target: T1, FEV (Homo sapiens, UniProt Q99581 1-238); details: protein: recombinant; tags: N-terminal GST; dsDNA, one strand shown
# T1 sequence: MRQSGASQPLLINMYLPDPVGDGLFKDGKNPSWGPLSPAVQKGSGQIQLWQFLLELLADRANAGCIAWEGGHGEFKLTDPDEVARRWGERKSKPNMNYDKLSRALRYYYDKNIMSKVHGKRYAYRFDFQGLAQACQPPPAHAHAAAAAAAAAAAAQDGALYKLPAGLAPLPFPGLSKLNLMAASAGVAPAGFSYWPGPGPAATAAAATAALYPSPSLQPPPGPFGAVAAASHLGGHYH
# Summary of the method: (§1)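 A tag-only sample was pooled with DNA-barcoded human transcription factors that had been expressed in yeast as GST fusions and captured on glutathione beads. The pools were incubated for 30 min at room temperature with 200 nmole of a random double-stranded 16-mer DNA library in Tris/NaCl/DTT/glycerol buffer, then washed, crosslinked with 0.1% formaldehyde, proximity-ligated (BsaI/T4 ligase, 1 h, 37 °C), PCR-amplified and sequenced on an Illumina NextSeq500. Binding signal is each hexamer's read frequency for a factor divided by its frequency for the tag-only sample.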
# ETV5 = ETV5 (Homo sapiens, UniProt P41161 1-510); details: protein: recombinant; tags: N-terminal GST; dsDNA, one strand shown
# Summary of the method: as §1
# HSF1 = HSF1 (Homo sapiens, UniProt Q00613 1-529); details: protein: recombinant; tags: N-terminal GST; chain copies: 3; dsDNA, one strand shown
# Summary of the method: as §1
# SPIC = molecular target: T2, SPIC (Homo sapiens, UniProt Q8N5J4 1-248); details: protein: recombinant; tags: N-terminal GST; dsDNA, one strand shown
# T2 sequence: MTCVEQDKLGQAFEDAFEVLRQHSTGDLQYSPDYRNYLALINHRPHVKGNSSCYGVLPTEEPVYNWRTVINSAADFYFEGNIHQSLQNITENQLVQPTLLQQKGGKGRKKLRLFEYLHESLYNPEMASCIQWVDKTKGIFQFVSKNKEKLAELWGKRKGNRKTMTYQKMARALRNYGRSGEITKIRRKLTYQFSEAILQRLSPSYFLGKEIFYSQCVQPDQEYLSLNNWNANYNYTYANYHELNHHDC
# Summary of the method: as §1
# ELF4 = ELF4 (Homo sapiens, UniProt Q99607 1-663); details: protein: recombinant; tags: N-terminal GST; dsDNA, one strand shown
# Summary of the method: as §1
# ELK4 = molecular target: T3, ELK4 (Homo sapiens, UniProt P28324-2 1-405); details: protein: recombinant; tags: N-terminal GST; dsDNA, one strand shown
# T3 sequence: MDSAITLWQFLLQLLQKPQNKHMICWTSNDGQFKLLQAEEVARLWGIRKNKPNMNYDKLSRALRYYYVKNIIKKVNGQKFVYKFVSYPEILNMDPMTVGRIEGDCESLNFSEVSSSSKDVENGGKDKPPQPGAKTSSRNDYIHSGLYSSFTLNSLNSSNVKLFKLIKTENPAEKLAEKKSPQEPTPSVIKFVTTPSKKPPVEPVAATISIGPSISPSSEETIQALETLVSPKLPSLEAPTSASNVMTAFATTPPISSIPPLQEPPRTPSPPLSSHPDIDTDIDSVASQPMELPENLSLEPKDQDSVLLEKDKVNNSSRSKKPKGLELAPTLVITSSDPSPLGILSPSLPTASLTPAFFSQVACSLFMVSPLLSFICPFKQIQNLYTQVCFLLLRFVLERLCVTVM
# Summary of the method: as §1
# ETV2 = molecular target: T4, ETV2 (Homo sapiens, UniProt O00321 1-342); details: protein: recombinant; tags: N-terminal GST; dsDNA, one strand shown
# T4 sequence: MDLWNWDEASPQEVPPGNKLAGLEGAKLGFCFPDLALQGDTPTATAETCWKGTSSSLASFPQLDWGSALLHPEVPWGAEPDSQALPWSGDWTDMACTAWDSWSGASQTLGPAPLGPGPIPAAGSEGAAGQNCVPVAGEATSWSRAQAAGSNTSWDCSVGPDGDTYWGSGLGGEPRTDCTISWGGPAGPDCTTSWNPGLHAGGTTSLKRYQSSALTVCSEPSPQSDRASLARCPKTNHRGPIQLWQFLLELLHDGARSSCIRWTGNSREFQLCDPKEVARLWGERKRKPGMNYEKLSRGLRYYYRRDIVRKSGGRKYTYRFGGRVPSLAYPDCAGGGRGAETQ
# Summary of the method: as §1
# ELF3 = molecular target: T5, ELF3 (Homo sapiens, UniProt P78545 1-371); details: protein: recombinant; tags: N-terminal GST; dsDNA, one strand shown
# T5 sequence: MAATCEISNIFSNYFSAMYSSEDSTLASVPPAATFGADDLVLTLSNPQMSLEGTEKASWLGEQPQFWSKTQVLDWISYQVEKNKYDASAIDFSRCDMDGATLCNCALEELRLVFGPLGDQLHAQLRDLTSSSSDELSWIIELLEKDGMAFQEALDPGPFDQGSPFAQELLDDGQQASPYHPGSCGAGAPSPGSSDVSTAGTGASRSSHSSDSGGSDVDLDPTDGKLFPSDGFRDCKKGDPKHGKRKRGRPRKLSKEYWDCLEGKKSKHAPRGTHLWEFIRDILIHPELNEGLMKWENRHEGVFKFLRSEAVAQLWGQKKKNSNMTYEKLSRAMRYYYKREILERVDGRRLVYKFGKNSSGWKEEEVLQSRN
# Summary of the method: as §1
# CRX = CRX (Homo sapiens, UniProt O43186 1-299); details: protein: recombinant; tags: N-terminal GST; dsDNA, one strand shown
# Summary of the method: as §1
# ETV1 = ETV1 (Homo sapiens, UniProt P50549 1-477); details: protein: recombinant; tags: N-terminal GST; dsDNA, one strand shown
# Summary of the method: as §1
# ERF = molecular target: T6, ERF (Homo sapiens, UniProt P50548 1-548); details: protein: recombinant; tags: N-terminal GST; dsDNA, one strand shown
# T6 sequence: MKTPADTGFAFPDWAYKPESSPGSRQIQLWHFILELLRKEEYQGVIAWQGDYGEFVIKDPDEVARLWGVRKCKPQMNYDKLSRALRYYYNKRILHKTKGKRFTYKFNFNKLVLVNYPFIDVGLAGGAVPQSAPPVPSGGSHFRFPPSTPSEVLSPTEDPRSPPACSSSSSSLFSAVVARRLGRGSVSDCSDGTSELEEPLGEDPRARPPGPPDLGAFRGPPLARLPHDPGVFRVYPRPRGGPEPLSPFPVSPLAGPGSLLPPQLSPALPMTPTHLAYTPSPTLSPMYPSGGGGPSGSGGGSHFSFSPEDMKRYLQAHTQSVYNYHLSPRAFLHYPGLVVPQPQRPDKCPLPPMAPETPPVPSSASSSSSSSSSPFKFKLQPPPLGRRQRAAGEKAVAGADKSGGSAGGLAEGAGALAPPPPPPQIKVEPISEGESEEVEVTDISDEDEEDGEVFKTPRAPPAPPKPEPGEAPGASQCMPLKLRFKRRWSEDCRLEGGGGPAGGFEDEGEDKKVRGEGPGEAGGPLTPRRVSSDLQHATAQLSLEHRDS
# Summary of the method: as §1
# ETV3L = molecular target: T7, ETV3L (Homo sapiens, UniProt Q6ZN32 1-361); details: protein: recombinant; tags: N-terminal GST; dsDNA, one strand shown
# T7 sequence: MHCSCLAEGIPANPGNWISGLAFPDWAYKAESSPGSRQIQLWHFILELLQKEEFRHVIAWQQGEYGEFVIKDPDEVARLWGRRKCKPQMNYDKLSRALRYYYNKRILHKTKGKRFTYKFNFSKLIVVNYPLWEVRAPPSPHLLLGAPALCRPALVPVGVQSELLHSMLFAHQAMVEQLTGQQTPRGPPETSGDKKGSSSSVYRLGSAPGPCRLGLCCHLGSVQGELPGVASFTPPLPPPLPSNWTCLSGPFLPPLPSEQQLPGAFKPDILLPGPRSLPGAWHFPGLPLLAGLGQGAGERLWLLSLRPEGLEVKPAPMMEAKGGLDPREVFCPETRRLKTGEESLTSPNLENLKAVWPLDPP
# Summary of the method: as §1
# ETS2 = molecular target: T8, ETS2 (Homo sapiens, UniProt P15036 1-469); details: protein: recombinant; tags: N-terminal GST; dsDNA, one strand shown
# T8 sequence: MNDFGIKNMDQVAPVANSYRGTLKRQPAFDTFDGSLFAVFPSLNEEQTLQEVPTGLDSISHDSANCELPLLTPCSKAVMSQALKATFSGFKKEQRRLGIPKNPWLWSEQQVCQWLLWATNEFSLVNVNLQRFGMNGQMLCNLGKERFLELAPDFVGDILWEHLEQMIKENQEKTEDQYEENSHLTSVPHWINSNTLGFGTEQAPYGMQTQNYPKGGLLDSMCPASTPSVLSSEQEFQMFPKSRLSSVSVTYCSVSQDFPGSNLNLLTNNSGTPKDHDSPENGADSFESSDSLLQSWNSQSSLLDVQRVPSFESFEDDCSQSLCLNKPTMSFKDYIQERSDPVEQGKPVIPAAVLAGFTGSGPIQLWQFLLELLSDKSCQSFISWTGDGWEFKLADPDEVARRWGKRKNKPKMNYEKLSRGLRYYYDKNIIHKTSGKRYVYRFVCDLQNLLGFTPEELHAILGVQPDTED
# Summary of the method: as §1
# SPDEF = molecular target: T9, SPDEF (Homo sapiens, UniProt O95238 1-335); details: protein: recombinant; tags: N-terminal GST; dsDNA, one strand shown
# T9 sequence: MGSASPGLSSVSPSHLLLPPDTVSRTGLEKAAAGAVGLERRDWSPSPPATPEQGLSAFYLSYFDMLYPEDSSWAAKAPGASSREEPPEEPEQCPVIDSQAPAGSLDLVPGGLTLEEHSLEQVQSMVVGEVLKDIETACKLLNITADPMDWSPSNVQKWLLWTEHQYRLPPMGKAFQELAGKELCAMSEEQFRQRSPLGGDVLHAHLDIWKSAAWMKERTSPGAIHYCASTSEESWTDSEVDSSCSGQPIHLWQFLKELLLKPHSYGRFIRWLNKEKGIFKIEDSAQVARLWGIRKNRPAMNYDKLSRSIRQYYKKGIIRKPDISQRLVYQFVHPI
# Summary of the method: as §1
# ETV7 = molecular target: T10, ETV7 (Homo sapiens, UniProt Q9Y603 1-341); details: protein: recombinant; tags: N-terminal GST; dsDNA, one strand shown
# T10 sequence: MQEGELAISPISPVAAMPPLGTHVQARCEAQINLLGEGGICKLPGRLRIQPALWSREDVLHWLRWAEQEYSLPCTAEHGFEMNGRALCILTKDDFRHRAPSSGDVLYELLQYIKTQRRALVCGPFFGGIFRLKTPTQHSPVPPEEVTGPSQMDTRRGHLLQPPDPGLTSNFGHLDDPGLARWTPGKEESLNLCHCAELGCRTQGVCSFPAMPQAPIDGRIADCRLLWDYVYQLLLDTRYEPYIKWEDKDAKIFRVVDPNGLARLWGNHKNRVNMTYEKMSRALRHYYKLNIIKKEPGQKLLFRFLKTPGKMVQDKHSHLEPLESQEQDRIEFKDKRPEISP
# Summary of the method: as §1
# ELF5 = molecular target: T11, ELF5 (Homo sapiens, UniProt Q9UKW6-2 1-255); details: protein: recombinant; tags: N-terminal GST; dsDNA, one strand shown
# T11 sequence: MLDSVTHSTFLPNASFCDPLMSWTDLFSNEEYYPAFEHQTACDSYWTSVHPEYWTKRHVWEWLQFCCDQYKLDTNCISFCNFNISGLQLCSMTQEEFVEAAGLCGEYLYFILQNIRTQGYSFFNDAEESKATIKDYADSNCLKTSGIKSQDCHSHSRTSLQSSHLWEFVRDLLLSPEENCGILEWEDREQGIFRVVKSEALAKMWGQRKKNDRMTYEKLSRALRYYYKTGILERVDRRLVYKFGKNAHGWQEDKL
# Summary of the method: as §1
# ETV3 = molecular target: T12, ETV3 (Homo sapiens, UniProt P41162-2 1-143); details: protein: recombinant; tags: N-terminal GST; dsDNA, one strand shown
# T12 sequence: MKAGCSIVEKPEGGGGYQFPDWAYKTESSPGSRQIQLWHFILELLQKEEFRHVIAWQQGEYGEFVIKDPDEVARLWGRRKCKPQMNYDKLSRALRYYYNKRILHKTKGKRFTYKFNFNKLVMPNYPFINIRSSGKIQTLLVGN
# Summary of the method: as §1
# ETV6 = ETV6 (Homo sapiens, UniProt P41212 1-452); details: protein: recombinant; tags: N-terminal GST; dsDNA, one strand shown
# Summary of the method: as §1
# Chain of ETV1 (P50549 whole entry): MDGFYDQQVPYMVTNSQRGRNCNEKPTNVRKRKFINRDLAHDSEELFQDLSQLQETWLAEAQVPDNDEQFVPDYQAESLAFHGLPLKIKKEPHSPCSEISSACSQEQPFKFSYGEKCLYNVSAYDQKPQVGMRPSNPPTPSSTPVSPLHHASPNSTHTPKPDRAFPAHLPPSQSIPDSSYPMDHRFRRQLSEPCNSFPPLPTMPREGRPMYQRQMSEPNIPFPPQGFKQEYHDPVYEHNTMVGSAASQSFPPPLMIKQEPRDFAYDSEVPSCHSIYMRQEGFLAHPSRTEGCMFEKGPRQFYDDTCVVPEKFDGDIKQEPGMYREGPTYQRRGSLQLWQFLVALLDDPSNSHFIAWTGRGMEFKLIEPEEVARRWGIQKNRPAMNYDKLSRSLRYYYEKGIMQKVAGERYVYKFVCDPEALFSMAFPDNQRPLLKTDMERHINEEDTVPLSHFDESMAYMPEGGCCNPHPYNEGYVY
# Chain of ELF4 (Q99607 whole entry): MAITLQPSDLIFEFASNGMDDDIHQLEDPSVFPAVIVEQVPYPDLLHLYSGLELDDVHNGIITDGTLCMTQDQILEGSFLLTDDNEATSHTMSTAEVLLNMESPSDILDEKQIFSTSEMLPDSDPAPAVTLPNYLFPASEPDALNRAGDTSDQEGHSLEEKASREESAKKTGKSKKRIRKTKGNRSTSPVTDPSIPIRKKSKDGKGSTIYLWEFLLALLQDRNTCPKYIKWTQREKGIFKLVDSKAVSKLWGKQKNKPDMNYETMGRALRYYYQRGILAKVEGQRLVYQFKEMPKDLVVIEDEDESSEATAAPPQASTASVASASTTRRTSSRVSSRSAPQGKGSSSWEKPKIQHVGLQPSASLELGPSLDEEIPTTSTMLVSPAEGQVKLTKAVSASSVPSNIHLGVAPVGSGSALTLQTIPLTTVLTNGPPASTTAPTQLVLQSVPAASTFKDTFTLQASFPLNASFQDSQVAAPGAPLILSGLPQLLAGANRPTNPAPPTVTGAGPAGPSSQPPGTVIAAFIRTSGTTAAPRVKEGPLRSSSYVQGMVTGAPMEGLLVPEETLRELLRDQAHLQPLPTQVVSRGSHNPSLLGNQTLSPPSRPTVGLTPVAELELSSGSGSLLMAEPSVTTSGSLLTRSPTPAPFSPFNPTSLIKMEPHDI
# Chain of CRX (O43186 whole entry): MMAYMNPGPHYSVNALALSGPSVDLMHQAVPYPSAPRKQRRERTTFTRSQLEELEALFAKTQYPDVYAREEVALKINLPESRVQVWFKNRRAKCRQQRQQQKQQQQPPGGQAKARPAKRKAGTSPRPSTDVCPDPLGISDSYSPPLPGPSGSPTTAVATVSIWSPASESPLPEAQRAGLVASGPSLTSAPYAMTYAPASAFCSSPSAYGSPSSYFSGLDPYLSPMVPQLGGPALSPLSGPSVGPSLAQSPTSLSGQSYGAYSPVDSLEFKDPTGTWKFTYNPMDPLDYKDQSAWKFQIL
# Chain of ETV5 (P41161 whole entry): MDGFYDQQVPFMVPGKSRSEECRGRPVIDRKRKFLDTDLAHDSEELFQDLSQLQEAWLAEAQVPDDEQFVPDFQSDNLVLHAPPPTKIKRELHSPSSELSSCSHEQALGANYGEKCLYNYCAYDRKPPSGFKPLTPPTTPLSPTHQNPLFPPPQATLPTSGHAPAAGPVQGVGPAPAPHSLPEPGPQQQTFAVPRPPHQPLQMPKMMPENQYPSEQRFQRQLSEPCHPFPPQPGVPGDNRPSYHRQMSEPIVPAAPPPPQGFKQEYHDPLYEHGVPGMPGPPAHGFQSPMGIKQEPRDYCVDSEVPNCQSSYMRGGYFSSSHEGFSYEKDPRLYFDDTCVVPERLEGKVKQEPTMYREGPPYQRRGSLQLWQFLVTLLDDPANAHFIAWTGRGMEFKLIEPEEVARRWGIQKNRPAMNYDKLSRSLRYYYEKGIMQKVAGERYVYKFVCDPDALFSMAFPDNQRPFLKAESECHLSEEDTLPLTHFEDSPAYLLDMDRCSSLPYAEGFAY
# Chain of ETV6 (P41212 whole entry): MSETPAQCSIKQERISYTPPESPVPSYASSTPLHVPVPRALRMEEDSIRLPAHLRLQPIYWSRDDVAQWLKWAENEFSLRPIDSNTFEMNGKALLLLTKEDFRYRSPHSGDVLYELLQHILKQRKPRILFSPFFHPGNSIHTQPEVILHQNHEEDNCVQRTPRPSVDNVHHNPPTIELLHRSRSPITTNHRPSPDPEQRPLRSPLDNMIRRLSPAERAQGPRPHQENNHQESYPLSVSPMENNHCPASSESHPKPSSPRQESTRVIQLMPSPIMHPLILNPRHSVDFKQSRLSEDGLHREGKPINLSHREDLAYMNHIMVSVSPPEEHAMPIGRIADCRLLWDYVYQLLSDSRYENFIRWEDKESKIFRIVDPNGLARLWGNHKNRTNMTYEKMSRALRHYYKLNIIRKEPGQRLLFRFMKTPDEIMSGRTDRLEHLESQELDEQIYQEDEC
# Chain of HSF1 (Q00613 whole entry): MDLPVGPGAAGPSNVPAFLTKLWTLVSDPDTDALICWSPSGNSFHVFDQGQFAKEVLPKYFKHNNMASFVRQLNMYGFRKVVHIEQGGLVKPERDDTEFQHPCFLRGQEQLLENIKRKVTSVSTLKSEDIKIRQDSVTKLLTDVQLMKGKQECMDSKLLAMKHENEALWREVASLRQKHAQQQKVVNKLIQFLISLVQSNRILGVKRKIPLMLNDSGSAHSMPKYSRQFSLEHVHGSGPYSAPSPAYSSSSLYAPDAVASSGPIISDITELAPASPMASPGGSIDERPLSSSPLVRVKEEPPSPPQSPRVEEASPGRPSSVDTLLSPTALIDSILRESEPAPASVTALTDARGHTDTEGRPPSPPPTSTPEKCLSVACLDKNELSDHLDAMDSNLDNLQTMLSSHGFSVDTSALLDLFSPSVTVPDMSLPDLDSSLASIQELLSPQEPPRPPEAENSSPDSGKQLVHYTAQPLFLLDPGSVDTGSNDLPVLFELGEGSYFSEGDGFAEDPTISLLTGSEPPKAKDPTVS
sequence,measurement,setting,value
TACTCG,binding signal,FEV,"1.23 fold enrichment (6-mer frequency, TF over GST control)"
same,binding signal,ETV5,"1.28 fold enrichment (6-mer frequency, TF over GST control)"
same,binding signal,HSF1,"1.72 fold enrichment (6-mer frequency, TF over GST control)"
same,binding signal,SPIC,"1.25 fold enrichment (6-mer frequency, TF over GST control)"
same,binding signal,ELF4,"1.22 fold enrichment (6-mer frequency, TF over GST control)"
same,binding signal,ELK4,"1.3 fold enrichment (6-mer frequency, TF over GST control)"
same,binding signal,ETV2,"1.19 fold enrichment (6-mer frequency, TF over GST control)"
same,binding signal,ELF3,"1.29 fold enrichment (6-mer frequency, TF over GST control)"
same,binding signal,CRX,"1.38 fold enrichment (6-mer frequency, TF over GST control)"
same,binding signal,ETV1,"1.26 fold enrichment (6-mer frequency, TF over GST control)"
same,binding signal,ERF,"1.3 fold enrichment (6-mer frequency, TF over GST control)"
same,binding signal,ETV3L,"1.27 fold enrichment (6-mer frequency, TF over GST control)"
same,binding signal,ETS2,"1.28 fold enrichment (6-mer frequency, TF over GST control)"
same,binding signal,SPDEF,"1.2 fold enrichment (6-mer frequency, TF over GST control)"
same,binding signal,ETV7,"1.27 fold enrichment (6-mer frequency, TF over GST control)"
same,binding signal,ELF5,"1.25 fold enrichment (6-mer frequency, TF over GST control)"
same,binding signal,ETV3,"1.28 fold enrichment (6-mer frequency, TF over GST control)"
same,binding signal,ETV6,"1.28 fold enrichment (6-mer frequency, TF over GST control)"
